Test results as given in the supplement of paper PMC8728848.
Shown is part of a subset that was picked to be rich in the strongest signals.

Columns and labels:
Experiment in all cases: glycan array binding signal (z-score within array); higher = stronger binding
Conditions in all cases: glycan notation: IUPAC condensed, linker removed
[1] = test system: Fuc(a1-2)Gal6S(b1-3)GlcNAc
Summary of the method: (§1)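 Glycan array binding is given as a within-array Z-score, which can be read as non-binding when negative. The arrays, 3228 of them, came from the Consortium for Functional Glycomics database and were retained only where the protein sequence was available. Z-scores were averaged across arrays of the same protein sequence at different concentrations or buffers and across linkers.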

[2] = test system: Fuc(a1-2)[Gal(a1-3)]Gal(b1-3)GlcNAc(b1-3)GalNAc
Summary of the method: as §1

[3] = test system: Fuc(a1-2)Gal6S(b1-4)Glc6S
Summary of the method: as §1

Fuc(a1-2)Gal = test system: Fuc(a1-2)Gal
Summary of the method: as §1

[4] = test system: Fuc(a1-2)[Gal(a1-3)]Gal(b1-3)GlcNAc
Summary of the method: as §1

Fuc(a1-2)Gal6S(b1-4)Glc = test system: Fuc(a1-2)Gal6S(b1-4)Glc
Summary of the method: as §1

[5] = test system: Fuc(a1-2)[Gal(a1-3)]Gal(b1-3)GalNAc
Summary of the method: as §1

[6] = test system: Fuc(a1-2)[Gal(a1-3)]Gal(b1-3)GlcNAc(b1-6)GalNAc
Summary of the method: as §1

[7] = test system: Fuc(a1-2)[Gal(a1-3)]Gal(b1-4)GlcNAc(b1-2)Man(a1-3)[Fuc(a1-2)[Gal(a1-3)]Gal(b1-4)GlcNAc(b1-2)Man(a1-6)]Man(b1-4)GlcNAc(b1-4)GlcNAc
Summary of the method: as §1

[8] = test system: Fuc(a1-2)[Gal(a1-3)]Gal(b1-4)GlcNAc
Summary of the method: as §1

AgI/IIC123-GFP (Streptococcus mutans)
glycan array binding signal (z-score) [1]: 4.98 | glycan array binding signal (z-score) [2]: -0.567

Actinohivin (Actinomycete K97)
glycan array binding signal (z-score) [3]: -0.121 | glycan array binding signal (z-score) (Fuc(a1-2)Gal): -0.161 | glycan array binding signal (z-score) [4]: -0.173

LcI (Legionella pneumophila)
glycan array binding signal (z-score) (Fuc(a1-2)Gal6S(b1-4)Glc): -0.438 | glycan array binding signal (z-score) [5]: -0.622

BambL (Burhholderia ambifaria), Q0B4G1
glycan array binding signal (z-score) (Fuc(a1-2)Gal): 5.01

Epa22
glycan array binding signal (z-score) [6]: -0.605 | glycan array binding signal (z-score) [7]: -0.038

GspB (Streptococcus gordonii), Q939N5
glycan array binding signal (z-score) [4]: -0.728

SiiE (Salmonella typhimurium), A0A0H3NVH0
glycan array binding signal (z-score) [8]: -0.344
